# Test results from PubChem BioAssay AID463173 (ICCB-Longwood Screening Facility, Harvard Medical School, 2010).
# Among all 52,000 compounds or so, about 4,300 (8.3%) were called active. Shown is part of a subset that was picked to be rich in actives. Values without a mark were called inactive. Cut-off read from the data, not from the text of the source: active = survival mostly below about 52% (no sharp cut-off); inactive = mostly above about 56%.
# System: DeltatarO mutant
# Assay: S. aureus survival, RN4220 and DeltatarO strains – OD600, teichoic acid synthesis inhibitors, primary screen (AID 463173)
# Conditions: S. aureus RN4220 wild type/DeltatarO growth, OD600, 18 h, hits give low values, screened at 18.75 µg/mL (by protocol)
row,Structure (SMILES),survival
1,COc1ccc(NC(=O)C2CCN(c3ccc(Sc4ccc(C)cc4)nn3)CC2)cc1,74%
2,COc1cc(NC(=O)C(NS(=O)(=O)c2ccc3c(c2)CCCC(=O)N3)C(C)C)cc(OC)c1 (stereo not drawn),71%
3,COc1ccc(Cn2ccc3nc(C)c(C(=O)Nc4ccc(OC)cc4)cc3c2=O)cc1,89%
4,Cc1ccc(CCNC(=O)c2oc(=O)c3ccccc3c2-c2ccc(C)cc2)cc1,28% (active)
5,N#Cc1ccccc1NC(=O)C(=O)NCCc1csc(-c2ccc(C(F)(F)F)cc2)n1,85%
6,Cc1cccc(C)c1NC(=O)CSc1ncc2c(n1)-c1ccc(Cl)cc1N(Cc1ccccc1)S2(=O)=O,0% (active)
7,COc1ccc(CNC(=O)CSCc2cnn(-c3ccccc3)c2-n2cccc2)cc1OC,106%
8,CCCCOc1ccc(C(=O)N2CC(=O)Nc3ccc(Br)cc3C2c2ccc(F)cc2)cc1 (stereo not drawn),39% (active)
9,COc1ccc(NC(=O)Cn2cc(C(=O)C3CC3)c3ccccc32)cc1,88%
10,COc1ccc(-c2nc3ccccc3s2)cc1NC(=O)c1ccc(F)cc1,137%
11,CN(C)c1ccc(C(CNS(=O)(=O)c2ccc(F)cc2)N2CCOCC2)cc1 (stereo not drawn),92%
12,CCOc1ccccc1NC(=O)CSc1nc2c(c(=O)[nH]1)CCC2,101%
13,CCc1ccc(CN(C(=O)Nc2cccc(Cl)c2)c2ccccn2)cc1,94%
14,COc1ccc(N2CCN(CC(O)COc3c(OC)cccc3OC)CC2)cc1 (stereo not drawn),71%
15,COc1ccccc1-c1cc(C(=O)Nc2sc3c(c2C#N)CCCC3)no1,130%
16,COc1ccc(C)cc1NC(=O)c1cc(S(=O)(=O)NCCC2=CCCCC2)ccc1F,105%
17,O=S(=O)(NCCc1nnc2ccc(SCc3ccc(C(F)(F)F)cc3)nn12)c1ccccc1,67%
18,CCCCN(C)C(=O)C1CCCN(c2ncnc3onc(-c4ccc(F)cc4)c23)C1 (stereo not drawn),77%
19,CCOc1nc(NCCO)nc(NCCC2=CCCCC2)n1,67%
20,COc1ccc(-c2nc3nc(C)cc(N4CCN(c5cccc(C(F)(F)F)c5)CC4)n3n2)cc1,45%
21,COc1ccc(-n2cnc3cc(C(=O)NC4CCCCCC4)ccc32)cc1,117%

row,Structure (SMILES),survival
1,O=C(CSc1nnc(Cc2ccccc2)n1Cc1ccco1)NC1CCCC1,44% (active)
2,COc1cc(NS(=O)(=O)c2ccc3oc(=O)c4ncn(C)c4c3c2)cc(OC)c1,126%
3,Cc1ccc(-c2cn3c(n2)sc2cc(C(=O)NCc4cccs4)ccc23)c(C)c1,41% (active)
4,CCCCOC(=O)Cc1c(C)[nH]c(=O)[nH]c1=O,114%
5,C=CCSc1nsc(N)n1,75%
6,O=C1SC(Nc2ccc(Cl)cc2)C(=O)N1Cc1ccccc1 (stereo not drawn),107%
7,COc1ccc(CC(=O)N2CCc3cc(OC)c(OC)cc3C2COc2ccc(F)cc2)cc1 (stereo not drawn),67%
8,COc1ccc(N2CCN(c3ccc(-c4nc(-c5cccc(C)c5)no4)cc3[N+](=O)[O-])CC2)cc1,75%
9,CCOC(=O)c1c(C)[nH]c(C)c1S(=O)(=O)N(C)CC(=O)Nc1ccc(C)cc1C,95%
10,O=C(Cn1ncc2c3ccccc3n(Cc3ccccc3F)c2c1=O)N1CCCCCC1,70%
11,CCOc1ccc(S(=O)(=O)Nc2ccc3c(c2)CCCN3S(=O)(=O)c2ccc(C)cc2)cc1,88%
12,Cc1ccc(-n2nc3cc(C)c(NC(=O)Cc4ccc(Cl)cc4)cc3n2)cc1,64%
13,COc1cccc(C(=O)c2cn(CC(=O)Nc3cccc(C)c3C)c3nc(C)ccc3c2=O)c1,67%
14,O=C(NCCc1ccccc1)c1ccc(CS(=O)Cc2ccc(Cl)cc2)o1 (stereo not drawn),74%
15,CCC(=O)C1=C(c2ccccc2)N(C(=O)CC)n2c(nnc2-c2ccccc2)S1,-5% (active)
16,Cc1ccc(N(CC(C)C)S(=O)(=O)c2nnc(NC(=O)C(C)C)s2)cc1,72%
17,Cn1cnc2c(=O)oc3ccc(S(=O)(=O)N4CCN(c5ccccc5)CC4)cc3c21,77%
18,CSc1ncc(C(=O)N2CCN(c3cccc(Cl)c3)CC2)c(C)n1,0% (active)
19,CCCN(c1ccc(C(C)C)cc1)S(=O)(=O)c1ccc2c(c1)oc(=O)n2CC(=O)OCC,73%
20,COc1cccc(OCc2nc3ccccc3n2CCOc2cccc(C)c2)c1,44% (active)
21,O=C(Nc1c(C(=O)N2CCN(c3ccccc3F)CC2)oc2ccccc12)c1ccco1,69%

row,Structure (SMILES),survival
1,COc1ccccc1/C=C/c1nc(C#N)c(N2CCCCC2)o1,75%
2,Cc1ccccc1NC(=O)CSC1=Nc2ccccc2C2=NC(Cc3ccccc3)C(=O)N12 (stereo not drawn),84%
3,CCCSc1ncc(Cl)c(C(=O)N2CCN(c3ccc(OC)cc3)CC2)n1,49%
4,Cc1ccc(-c2nc(S(=O)(=O)c3ccc(Cl)cc3)c(N3CCCCC3)o2)cc1,11% (active)
5,CC1CCN(C(=O)Cn2c(=O)n(CCCCCC(=O)NCc3ccccc3Cl)c(=O)c3sccc32)CC1,69%
6,Cc1cc(N)cc(C(=O)O)c1O,104%
7,Cn1nnnc1SCCNCc1ccc(OCc2ccc(Cl)cc2)cc1,68%
8,Cc1noc(Cn2c(=O)c3cc4c(cc3n(CC(=O)Nc3ccccc3F)c2=O)OCO4)n1,77%
9,O=c1c2oc3ccccc3c2n(Cc2ccc(Cl)cc2)c(=O)n1Cc1ccccc1,108%
10,COc1cccc(C(=O)N2c3ccc(C)cc3C(C)(c3ccccc3)CC2(C)C)c1 (stereo not drawn),-5% (active)
11,Cc1cc(Nc2cccc(O)c2)c2cccc(Br)c2n1,61% (active)
12,CCCOc1ccc(-c2nonc2NC(=O)c2oc3ccc(C)cc3c2C)cc1OCCC,49%
13,CC(=O)c1ccc(N2CCN(S(=O)(=O)c3ccc(-c4cc(C(F)(F)F)on4)s3)CC2)cc1,96%
14,Cc1ccc(-c2nc3cccnc3s2)cc1NC(=O)C(C)C,112%
15,COc1ccc(C(=O)Nc2cc(C)c(O)c(-c3nc4ccccc4s3)c2)cc1OC,51%
16,Cc1ccc(Cn2cnc3nc4c(cc3c2=O)CCCC4)cc1,81%
17,COc1cccc(C(=O)NC(c2ccc(Cl)cc2)c2cc(Cl)c3cccnc3c2O)c1 (stereo not drawn),89%
18,CN1CCN(C(CNC(=O)C(=O)Nc2ccccc2)c2ccc3c(c2)OCO3)CC1 (stereo not drawn),67%
19,Cc1ccc(CNC(=O)CSc2n[nH]c(-c3ccc(F)cc3)n2)cc1,122%
20,CCOC(=O)Cn1c(=O)sc2ccccc21,94%
21,COc1ccccc1NC(=O)c1cc(C2CC2)nc2c1c(C)nn2-c1ccc(C)cc1,98%
